# Test results from PubChem BioAssay.
# Several values for one entry are separate records, joined by “and”; a condition that tells them apart may be missing. Equal entries are not always repeated. Results filed as inconclusive are left out. Activity calls are given as the source filed them.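 How the source made its calls, unless noted: active means normalized viability below 100% at a tested concentration; inactive means the rest.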
# Tests used:
# [1] = Wnt pathway potentiators raising nuclear beta-catenin – imaging, WNT3A-conditioned medium, mouse C2C12, NPC library, primary screen (AID 1117326; in the data active means nuclear beta-catenin stimulation mostly above about 4.2%, no sharp cut-off; inactive means mostly below about 10%); conditions: stronger effect = higher value
# [2] = stimulators of insulin release from INS-1E, primary screen, cell-based, 5 mM glucose, NPC library (AID 1117329;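 active means compound raises insulin release from rat beta cells at 5 mM glucose, no numeric limit stated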); conditions: rat INS-1E insulin secretion, at 10 µM, stronger effect = higher value
# [3] = growth inhibition of GSK3B-pretreated HCT116 cells – cell-based, CellTiter-Glo, 0.2 to 20 µM (AID 1117336;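 active means compounds lowering colon cancer cell viability after pretreatment blocking the GSK3B kinase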); conditions: HCT116 viability after GSK3B inhibitor, at 20 µM, stronger effect = higher value
# [4] = inhibition of endothelial tube formation, primary screen, imaging, VEGF stimulated, CD31 staining, tube area, NPC library (AID 1117340;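 active means compound that reduces growth-factor-driven endothelial tube area in a mixed cell culture, no cutoff stated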); conditions: VEGF-stimulated ADSC/ECFC co-culture, at 10 µM, stronger effect = higher value
# [5] = GLP1 release stimulators, primary, NCI-H716, NPC library (AID 1117341;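 active means compound raises GLP1 secretion from the human gut endocrine cells, with no numeric limit stated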); conditions: NCI-H716 cells, at 10 µM, stronger effect = higher value
# [6] = HCT116 colon cancer cell growth inhibition, primary screen, CellTiter-Glo luminescence, NPC library (AID 1117342;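 active means compounds that lower survival of HCT116 colon cancer cells in the luminescence readout, no numeric limit stated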); conditions: at 20 µM (top of the series)
# [7] = reduced SW480 viability measured with CellTiter-Glo, NPC library, primary (AID 1117343;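 active means compounds that lower viability of the colon cancer cells in the luminescence readout, with no numeric limit stated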); conditions: CellTiter-Glo luminescence; at 20 µM (top of the series) unless noted
# [8] = NPC library primary testing for decreased DLD-1 cell viability via CellTiter-Glo (AID 1117346;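 active means compounds that lower survival of DLD-1 colon cancer cells in the luminescence readout, no cutoff given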); conditions: DLD-1 viability, CellTiter-Glo luminescence; at 20 µM (top of the series)
# [9] = EMT-state selective cytotoxicity in co-culture – imaging, PC-3E GFP, TEM4-18 mCherry, primary screen (AID 1345086;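 active means compounds killing one labelled cell type while sparing the other, by normalised counts and ratio limits, not self-fluorescent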;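 on all read-outs here: cells exposed to compound for 72 h before imaging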;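 on red/green cell ratio (normalised): normalised mesenchymal count divided by normalised epithelial count so high means epithelial killing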); conditions: PC-3E GFP / TEM4-18 mCherry co-culture, imaging cell counts, at 1 µM; for red/green cell ratio (normalised): actives lie on both sides, counts scaled to control wells, 1 = unselective
# [10] = biological target: NAD(+) hydrolase SARM1 (Homo sapiens) (UniProt Q6SZW1); assay: blocking NAD cleavage by SARM1 SAM-TIR – cell lysate, NAD-Glo luminescence (AID 1508614;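 active means compound whose remaining NAD level is above about 45 nM, limit read from the data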); conditions: SAM-TIR HEK293T lysate NADase, at 1 µM, stronger effect = higher value
# [11] = P. berghei load reduction in hepatocytes – cell-based, HepG2, luciferase luminescence, HepG2 viability, primary screen (AID 624349; in the data active means parasite load remaining mostly below about 12%, no sharp cut-off; inactive means mostly above about 10%;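 further: 100% = mean of DMSO negative control wells on the same plate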); conditions: P. berghei liver stage in HepG2, luciferase luminescence, concentration not given here; parasite load remaining: stronger effect = lower value; viability: measured here: HepG2 viability without parasites
# [12] = viability loss with induced miR-34 in A549 – imaging, A549 dox-inducible miR-34, nuclei and caspase counts, primary screen (AID 1347080;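 active means compounds whose cell count with miR-34 switched on is under 0.7 times the count with it off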); conditions: A549 miR-34 inducible, Hoechst nuclei count, 48 h
# [13] = tested on: Aerobactin synthetase IucA (Klebsiella pneumoniae); assay: inhibition of K. pneumoniae IucA enzyme – biochemical, Tocris library, absorbance (AID 1345561; call rule not given here;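 further: 100% = enzyme without compound and 0% = no enzyme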); conditions: purified IucA enzyme assay, absorbance (OD) read-out; stronger effect = lower value;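 tested at 8 µM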
# [14] = viability loss in pontine glioma line – cell-based, SU-DIPG-XVII, MIPE5.0, CellTiter-Glo, qHTS, dose response (AID 1347060; cut-off not given, nearly all actives have AC50 up to about 26 µM); conditions: CellTiter-Glo ATP luminescence
# [15] = viability loss in pontine glioma line – cell-based, SU-DIPG-XIII, MIPE4.0, CellTiter-Glo, qHTS, dose response (AID 1347061; cut-off not given, nearly all actives have AC50 up to about 37 µM;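 further: cells exposed to compound for 48 hours before readout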); conditions: CellTiter-Glo ATP luminescence
# [16] = viability loss in pontine glioma line – cell-based, SU-DIPG-IV, MIPE4.0, CellTiter-Glo, qHTS, dose response (AID 1347063; cut-off not given, nearly all actives have AC50 up to about 30 µM;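 further: compound exposure lasted 48 hours before the viability readout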); conditions: CellTiter-Glo ATP luminescence
# [17] = growth inhibition of DIPG cells – cell-based, MIPE5.0 library, qHTS (AID 1347068; cut-off not given, nearly all actives have IC50 up to about 30 µM); conditions: SU-DIPG-XXV viability
# [18] = drug combination growth inhibition, ovarian cancer – cell-based, oncology-focused library, rucaparib conditional, profiling panel (AID 1508598); conditions: patient-derived ovarian cancer cells, CellTiter-Glo viability, 144 h, stronger effect = lower value
# [19] = galactose survival enhancers in mitochondrial complex I cybrids – cell-based, galactose medium, ATP luminescence, primary screen (AID 1645843;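 active means z-score of at least 1.8 in each of two replicates, scored against plate mean and spread of sample wells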;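 further: positive z means more ATP and so rescue of galactose-driven cybrid death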); conditions: complex I mutant cybrid cells, 72 h, stronger effect = higher value
# [20] = measured here: epithelial PC-3E GFP cell survival
# [21] = measured here: mesenchymal TEM4-18 mCherry cell survival
# [22] = stronger effect = lower value, cell number ratio, induced over uninduced
# [23] = measured here: relative caspase fold change +Dox/-Dox
# [24] = measured here: total cells with miR-34 induction, stronger effect = lower value
# [25] = measured here: total cells without miR-34 induction
# Chain of NAD(+) hydrolase SARM1 (Homo sapiens) (Q6SZW1 whole entry, looked up): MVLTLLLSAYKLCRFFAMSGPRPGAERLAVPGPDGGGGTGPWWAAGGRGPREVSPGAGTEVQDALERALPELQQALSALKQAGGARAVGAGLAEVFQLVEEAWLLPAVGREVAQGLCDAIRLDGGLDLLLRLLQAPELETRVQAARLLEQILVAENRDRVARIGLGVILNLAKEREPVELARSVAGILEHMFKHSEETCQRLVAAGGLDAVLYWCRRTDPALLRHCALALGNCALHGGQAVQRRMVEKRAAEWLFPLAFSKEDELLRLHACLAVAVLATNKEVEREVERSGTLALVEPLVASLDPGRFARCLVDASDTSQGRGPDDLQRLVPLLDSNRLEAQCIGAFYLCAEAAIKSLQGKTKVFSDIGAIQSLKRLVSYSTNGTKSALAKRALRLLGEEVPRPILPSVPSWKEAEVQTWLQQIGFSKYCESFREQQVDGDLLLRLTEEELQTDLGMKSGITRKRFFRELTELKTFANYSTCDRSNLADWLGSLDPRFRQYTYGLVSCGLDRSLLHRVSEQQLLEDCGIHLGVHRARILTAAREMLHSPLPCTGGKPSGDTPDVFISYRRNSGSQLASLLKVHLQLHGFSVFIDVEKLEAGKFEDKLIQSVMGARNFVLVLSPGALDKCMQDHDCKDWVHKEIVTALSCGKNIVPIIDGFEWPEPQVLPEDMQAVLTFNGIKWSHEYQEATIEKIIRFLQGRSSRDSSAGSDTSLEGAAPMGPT
smiles,measurement,setting,value
CC1(C)[C@@H]2CC[C@@]1(C)C(=O)C2,nuclear beta-catenin stimulation,[1]; at 10 µM,0.2% (inactive)
same,nuclear beta-catenin stimulation,"[1]; stimulation, at 2 µM",0.6%
same,insulin secretion stimulation,[2],2.4% (inactive)
same,viability decrease,[3],2.6% (inactive)
same,tube area decrease,[4],-4.3% (inactive)
same,GLP1 secretion stimulation,[5],-0.1% (inactive)
same,inhibition of viability,[6],10.9% (inactive)
same,viability decrease (inhibition),[7],2.9% (inactive)
same,viability decrease (inhibition),[8],15.5% (inactive)
same,red/green cell ratio (normalised),[9],0.84 (inactive)
same,normalised cell number,[9]; [20],1.25
same,normalised cell number,[9]; [21],1.05
same,remaining NAD,[10],10 nM (inactive)
CCN(CC)CCOc1ccc2c(c1)C(=O)c1cc(OCCN(CC)CC)ccc1-2,parasite load remaining,[11],151% (inactive) and 24.6% (inactive)
same,viability,[11],84.5% and 89%
same,nuclear beta-catenin stimulation,[1]; at 10 µM,8.6% (inactive)
same,nuclear beta-catenin stimulation,"[1]; stimulation, at 2 µM",0.3%
same,insulin secretion stimulation,[2],3.7% (inactive)
same,viability decrease,[3],-16.4% (inactive)
same,tube area decrease,[4],13% (inactive)
same,GLP1 secretion stimulation,[5],3.6% (inactive)
same,inhibition of viability,[6],52.8% (active)
same,viability decrease (inhibition),[7],95.3% (active)
same,viability decrease (inhibition),[8],38.8% (inactive)
same,red/green cell ratio (normalised),[9],1.18 (inactive)
same,normalised cell number,[9]; [20],0.79
same,normalised cell number,[9]; [21],0.93
same,fold change,[12]; [22],0.841 (inactive)
same,fold change,[12]; [23],3.57
same,cell count,[12]; [24],9990
same,cell count,[12]; [25],11900
same,remaining NAD,[10],10 nM (inactive)
CC(C)CCCC(C)N (configuration not stated),parasite load remaining,[11],30.8% (inactive)
same,viability,[11],90%
same,nuclear beta-catenin stimulation,[1]; at 10 µM,3.1% (inactive)
same,nuclear beta-catenin stimulation,"[1]; stimulation, at 2 µM",2%
same,insulin secretion stimulation,[2],4.9% (inactive)
same,viability decrease,[3],2% (inactive)
same,tube area decrease,[4],-9.7% (inactive)
same,GLP1 secretion stimulation,[5],0% (inactive)
same,inhibition of viability,[6],-7.6% (inactive)
same,viability decrease (inhibition),[7],-47.3% (active)
same,viability decrease (inhibition),[8],-8.6% (active)
same,red/green cell ratio (normalised),[9],1.15 (inactive)
same,normalised cell number,[9]; [20],0.96
same,normalised cell number,[9]; [21],1.1
same,fold change,[12]; [22],0.884 (inactive)
same,fold change,[12]; [23],1.92
same,cell count,[12]; [24],11300
same,cell count,[12]; [25],12800
same,remaining NAD,[10],10 nM (inactive)
Nc1ncn([C@H]2C[C@H](O)[C@@H](CO)O2)c(=O)n1,nuclear beta-catenin stimulation,[1]; at 10 µM,7.2% (inactive)
same,nuclear beta-catenin stimulation,"[1]; stimulation, at 2 µM",4.5%
same,insulin secretion stimulation,[2],-1.2% (inactive)
same,viability decrease,[3],33.4% (inactive)
same,tube area decrease,[4],58.1% (active)
same,GLP1 secretion stimulation,[5],1.6% (inactive)
same,inhibition of viability,[6],31.2% (inactive)
same,viability decrease (inhibition),[7],53.8% (active)
same,viability decrease (inhibition),[8],18.9% (inactive)
same,remaining activity,[13],97% (inactive)
same,outcome,[14],inactive
same,outcome,[15],inactive
same,outcome,[16],inactive
same,outcome,[17],inactive
same,fold change,[12]; [22],0.823 (inactive)
same,fold change,[12]; [23],1.99
same,cell count,[12]; [24],8200
same,cell count,[12]; [25],9960
same,viability,"[18]; at 0.000305 µM, OCI-C5x cells, with rucaparib 10 µM, 100% = cells with rucaparib alone",122% (inactive)
same,viability,"[18]; at 0.000305 µM, OCI-C5x cells, without rucaparib",112% (inactive)
same,viability,"[18]; at 0.000305 µM, OCI-P5x cells, with rucaparib 20 µM, 100% = cells with rucaparib alone",104% (inactive)
same,viability,"[18]; at 0.000305 µM, OCI-P5x cells, without rucaparib",112% (inactive)
same,viability,"[18]; at 0.00122 µM, OCI-C5x cells, with rucaparib 10 µM, 100% = cells with rucaparib alone",111% (inactive)
same,viability,"[18]; at 0.00122 µM, OCI-C5x cells, without rucaparib",107% (inactive)
same,viability,"[18]; at 0.00122 µM, OCI-P5x cells, with rucaparib 20 µM, 100% = cells with rucaparib alone",111% (inactive)
same,viability,"[18]; at 0.00122 µM, OCI-P5x cells, without rucaparib",103% (inactive)
same,viability,"[18]; at 0.00488 µM, OCI-C5x cells, with rucaparib 10 µM, 100% = cells with rucaparib alone",113% (inactive)
same,viability,"[18]; at 0.00488 µM, OCI-C5x cells, without rucaparib",112% (inactive)
same,viability,"[18]; at 0.00488 µM, OCI-P5x cells, with rucaparib 20 µM, 100% = cells with rucaparib alone",99.8% (active)
same,viability,"[18]; at 0.00488 µM, OCI-P5x cells, without rucaparib",95.8% (active)
same,viability,"[18]; at 0.0195 µM, OCI-C5x cells, with rucaparib 10 µM, 100% = cells with rucaparib alone",103% (inactive)
same,viability,"[18]; at 0.0195 µM, OCI-C5x cells, without rucaparib",108% (inactive)
same,viability,"[18]; at 0.0195 µM, OCI-P5x cells, with rucaparib 20 µM, 100% = cells with rucaparib alone",82.8% (active)
same,viability,"[18]; at 0.0195 µM, OCI-P5x cells, without rucaparib",95.2% (active)
same,viability,"[18]; at 0.0781 µM, OCI-C5x cells, with rucaparib 10 µM, 100% = cells with rucaparib alone",101% (inactive)
same,viability,"[18]; at 0.0781 µM, OCI-C5x cells, without rucaparib",107% (inactive)
same,viability,"[18]; at 0.0781 µM, OCI-P5x cells, with rucaparib 20 µM, 100% = cells with rucaparib alone",96.6% (active)
same,viability,"[18]; at 0.0781 µM, OCI-P5x cells, without rucaparib",88.3% (active)
same,viability,"[18]; at 0.313 µM, OCI-C5x cells, with rucaparib 10 µM, 100% = cells with rucaparib alone",85.8% (active)
same,viability,"[18]; at 0.313 µM, OCI-C5x cells, without rucaparib",88.1% (active)
same,viability,"[18]; at 0.313 µM, OCI-P5x cells, with rucaparib 20 µM, 100% = cells with rucaparib alone",84.8% (active)
same,viability,"[18]; at 0.313 µM, OCI-P5x cells, without rucaparib",68.4% (active)
same,viability,"[18]; at 1.25 µM, OCI-C5x cells, with rucaparib 10 µM, 100% = cells with rucaparib alone",80.4% (active)
same,viability,"[18]; at 1.25 µM, OCI-C5x cells, without rucaparib",80% (active)
same,viability,"[18]; at 1.25 µM, OCI-P5x cells, with rucaparib 20 µM, 100% = cells with rucaparib alone",68.8% (active)
same,viability,"[18]; at 1.25 µM, OCI-P5x cells, without rucaparib",61.9% (active)
same,viability,"[18]; at 5 µM, OCI-C5x cells, with rucaparib 10 µM, 100% = cells with rucaparib alone",49.1% (active)
same,viability,"[18]; at 5 µM, OCI-C5x cells, without rucaparib",63.2% (active)
same,viability,"[18]; at 5 µM, OCI-P5x cells, with rucaparib 20 µM, 100% = cells with rucaparib alone",57.9% (active)
same,viability,"[18]; at 5 µM, OCI-P5x cells, without rucaparib",46.9% (active)
same,z-score,[19],0.69 (inactive)
